In the library only some 21% were active in any assay of this set; here they are far more common.
TDP1 cell CPT: qHTS for Inhibitors of human tyrosyl-DNA phosphodiesterase 1 (TDP1): qHTS in cells in presence of CPT. chicken DT40 Tdp1-/-;hTDP1 cells + 20 nM CPT, ATP luminescence, 48 h. Potency, µM (series often up to 46.2 µM), for the others: at the highest dose activity change, negative = growth inhibition, hits mostly inhibitors. 12% of 420,000 active; also: potency is read from the fitted curve at half-maximal effect; nearly all actives have a fitted effect of over 55% in size
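Chicken DT40 Tdp1-/- cells complemented with human TDP1, 400 cells/well, exposed to compounds plus 20 nM camptothecin for at least 48 h at 37 C; viability read as ATP content by CellTiter-Glo luminescence.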
VP16 counter: VP16 counterscreen qHTS for inhibitors of ROR gamma transcriptional activity; AID 2546, 2010; Drosophila S2 Gal4-VP16 UAS-luciferase, luminescence, 20 h; 3.5% of 310,000 active; Potency, µM (top dose mostly 53.6 µM), inactives show at the top dose activity, negative = inhibition, actives largely listed as inhibitors;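 also: Gal4-VP16 expression switched on by copper sulfate through the metallothionein promoter; potency is read from the fitted curve at half-maximal effect; nearly all actives have a fitted effect of over 50% in size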
TDP1 cell noCPT: qHTS for Inhibitors of human tyrosyl-DNA phosphodiesterase 1 (TDP1): qHTS in cells in absence of CPT; 15% of 420,000 active; Potency, µM (highest dose often 46.2 µM), inactives show top-dose activity change, negative = growth inhibition, actives largely listed as inhibitors; DT40 Tdp1-/- hTDP1 cells, no CPT, ATP luminescence, 48 h; also: potency is read from the fitted curve at half-maximal effect; nearly all actives have a fitted effect of over 55% in size
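Compound effects on proliferation are scored in DT40 Tdp1-/-;hTDP1 cells in the absence of CPT. ATP levels (CellTiter-Glo luminescence) are recorded after a ≥48 hr, 37 °C incubation.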
IL-1B inflam inh: qHTS for Inhibitors of Inflammasome Signaling: IL-1-beta AlphaLISA Primary Screen. THP-1 LPS/ATP IL-1B secretion, AlphaLISA, 16 h; hits give low values. activity change, % at 57.5 µM. 4.7% of 360,000 active. AID 743279, 2014; in the data active = activity change below about -50%; inconclusive = mostly about -30% to -49%
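THP-1 cells pretreated 1 hr with compounds (up to 57.5 uM final), then stimulated with LPS (250 ng/mL final) plus ATP (1.25 mM final); secreted IL-1B measured by AlphaLISA after 16 hr, decreased signal indicating inhibition.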
ELG1 DNA repair: qHTS screen for small molecules that inhibit ELG1-dependent DNA repair in human embryonic kidney (HEK293T) cells expressing luciferase-tagged ELG1 | HEK293T ELG1-luciferase reporter, luminescence, 16 h; DNA damage induced by 5-fluorouridine | 2.3% of 330,000 active | Potency, µM (doses to about 46.1 µM), for the others: at the highest dose activity change, negative = inhibition, hits mostly inhibitors; also: potency is read from the fitted curve at half-maximal effect; nearly all actives have a fitted effect of over 55% in size
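5-Fluorouridine DNA damage + compound/DMSO, 2,000 cells/well, 16 h, 37 °C/5% CO2. ONE-Glo, 30 min RT, luminescence. Readout = decrease in reporter signal.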
RORgamma inh: qHTS for inhibitors of ROR gamma transcriptional activity; Nuclear receptor ROR-gamma (Mus musculus), P51450; Potency, µM (series often up to 53.6 µM), for inactives: at the top dose activity change, negative = inhibition, actives largely listed as inhibitors; Drosophila S2 Gal4-RORgamma UAS-luciferase reporter, 20 h; 5.4% of 310,000 active; AID 2551, 2010; also: potency is read from the fitted curve at half-maximal effect; nearly all actives have a fitted effect of over 60% in size
Target sequence (P51450 whole entry, looked up, the tested form may be a part): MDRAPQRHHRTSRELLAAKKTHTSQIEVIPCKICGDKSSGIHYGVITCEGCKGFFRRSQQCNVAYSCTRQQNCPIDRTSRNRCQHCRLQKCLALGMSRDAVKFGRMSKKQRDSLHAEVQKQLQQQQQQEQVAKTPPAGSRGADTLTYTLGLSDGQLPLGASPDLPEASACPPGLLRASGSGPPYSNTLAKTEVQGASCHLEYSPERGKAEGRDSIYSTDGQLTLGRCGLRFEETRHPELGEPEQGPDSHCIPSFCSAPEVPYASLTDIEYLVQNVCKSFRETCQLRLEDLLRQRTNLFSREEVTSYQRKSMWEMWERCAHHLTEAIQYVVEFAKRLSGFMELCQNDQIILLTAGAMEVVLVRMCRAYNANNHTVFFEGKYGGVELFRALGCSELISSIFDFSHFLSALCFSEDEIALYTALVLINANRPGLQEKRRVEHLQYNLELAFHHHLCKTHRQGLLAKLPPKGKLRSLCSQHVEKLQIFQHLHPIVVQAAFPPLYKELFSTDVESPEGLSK
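Drosophila S2 cells stably expressing Gal4-DBD/mouse RORγ fusion under metallothionein promoter plus UAS-luciferase; compound 1 h, then 700 uM CuSO4 induction for 20 h at ambient temperature; inhibition read as reduced luminescence.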
Numbers without * were called inactive; u = inconclusive; x = not tested or not shown; [ ] = another dose, or the depositor's remark. Unless noted, calls follow the shape of the dose curve; as a rule, active = well fitted curve in the direction sought with a large enough effect; inconclusive = small, poorly fitted or top-dose-only effect, or another doubt; inactive = no such curve, though single readings can be large; an effect the other way counts as inactive or inconclusive. % is scaled to controls: 0 for no effect and ±100 for the full control effect.

SMILES	TDP1 cell CPT	VP16 counter	TDP1 cell noCPT	IL-1B inflam inh	ELG1 DNA repair	RORgamma inh
COc1cc(/C=N/NC(=S)NCCN2CCOCC2)cc(OC)c1OC	19%	u	u	28	-5%	u
O=C(c1ccc(S(=O)(=O)N2CCOCC2)cc1)N(c1ccccn1)C1CCCCC1	u	-12%	u	10	0%	17%
CCOC(=O)c1cccc(NC(=O)CSc2nc3cccnc3n2C)c1	21µM*	-27%	16µM*	-53*	18µM*	u
COc1ccccc1N1CCN(S(=O)(=O)CCNC(=O)c2cccs2)CC1	-25%	x	u	-7	x	x
Cc1nn(CCC(=O)NNC(=S)Nc2ccc([N+](=O)[O-])cc2)c(C)c1[N+](=O)[O-]	6%	-1%	-21%	28	-4%	-17%
O=C(NC(=S)NCc1ccccc1)c1ccc(Br)cc1	u	x	u	4	x	x
COc1cc(CN(C(=O)c2ccc(Cl)cc2)C2CCS(=O)(=O)C2)cc(OC)c1OC (stereo not drawn)	0%	x	-4%	x	x	x
O=C1NC[C@H](Cc2ccc(O)cc2)N(CCc2cccc(F)c2)C1=O	-10%	x	-17%	-19	x	x
CCOc1ccc(CCNC(=O)COC(=O)c2ccc(OC)c(OC)c2OC)cc1OCC	-12%	3%	-24%	7	9.2µM*	31%
CC1CN(CC(=O)NCCc2ccncc2)Cc2ccccc2O1 (stereo not drawn)	6%[9.04 µM]	x	-11%	x	x	x
c1ccc(-c2oc3ncnc(NCCCn4ccnc4)c3c2-c2ccccc2)cc1	23µM*	u	18µM*	-79*	u	22µM*
COC(=O)C1=C(C)N(c2ccc(Cl)cc2)/C(=C/c2cccs2)C1=O	u	-1%	13µM*	0	-6%	0%
COc1ccccc1N1CCN(C(=O)c2cc3ccc4ccc(C)[nH]c4c3n2)CC1	u	x	21µM*	x	x	x
Clc1ccc(-c2csc(-c3nc(-c4ccc(Br)s4)cs3)n2)cc1	4%	x	-7%	x	x	x
COc1ccc(NC(=S)NC(=O)/C=C/c2cccs2)cc1	u	u	u	0	28%	3.5µM*
COC(=O)C1CCCCN1Cc1ccc2c(c1)CN(Cc1cn[nH]c1-c1ccc(F)cc1)CCO2 (stereo not drawn)	1%[9.04 µM]	x	u	x	x	x
CCCCNC(=O)c1nc(-c2cc3ccccc3[nH]2)oc1-c1ccccc1	u	x	16µM*	6	x	x
Cc1cccc(C(=O)Nc2nnc(C3=COCCO3)o2)c1	u	1µM*	u	15	-1%	0.5µM*
O=c1[nH]c2ccccc2nc1/C=C/c1ccccc1	u	-8%	-26%	32	u	-1%
Cc1ccc(CCNC(=O)CCCn2nc(C)c3c(C)n(-c4ccccc4)nc3c2=O)cc1	21µM*	x	21µM*	x	x	x
CCn1c(SCC(=O)c2c[nH]c3ccccc23)nc2cc(S(=O)(=O)N3CCOCC3)ccc21	15µM*	-6%	21µM*	-6	u	u
CCOC(=O)c1c(NC(=O)CN2CCOCC2)sc2c1CC(C)(C)OC2	u	-4%	u	20	8.2µM*	9%[10 µM]
CCOc1ccccc1N1CCN(C(=O)c2ccc3nc(N)sc3c2)CC1	-14%	x	u	-4	-15%	x
Cn1c(=O)[nH]c(=O)c2c1nc(N1CCCCC1)n2CCCSc1nc2ccccc2s1	13µM*	-3%	13µM*	u	21µM*	u
Cc1cc([N+](=O)[O-])nn1CCCC(=O)Nc1cc(Oc2ccccc2)cc([N+](=O)[O-])c1	16µM*	-4%	21µM*	0	u	37%
SMILES	TDP1 cell CPT	VP16 counter	TDP1 cell noCPT	IL-1B inflam inh	ELG1 DNA repair	RORgamma inh
O=C(CSc1nc2ccc(N3CCOCC3)cc2c(=O)n1CCc1ccccc1)NCC1CCCO1 (stereo not drawn)	u	13µM*	u	-11	u	5.6µM*
COc1ccccc1CNC(=O)c1cc(C(C)=O)c[nH]1	4%	8%	18%	1	u	5%
C#C[C@@]1(O)CC[C@@H]2[C@H]3CCC4=C/C(=N\O)CC[C@H]4[C@@H]3CC[C@]21CC	x	-23%	x	x	x	-13%
COC(=O)c1cc2c(cc1NC(=O)c1cnn(-c3ccc(C)cc3)c1-n1cccc1)OCO2	-8%	x	-4%	x	x	x
NC(c1csc(Nc2cc(Oc3ccccc3)ncn2)n1)c1ccccc1Cl (stereo not drawn)	u	x	u	-89*	x	x
COc1ccc2sc(-c3ccccc3OC)c(-c3ccc(OCCN(C)C)cc3)c2c1	16µM*	x	21µM*	u	u	x
COc1ccc(NC(=O)c2ccc(COc3ccccc3OC)o2)cc1OC	15µM*	16%	23µM*	-2	-27%	27%
CCOc1ccc(NS(=O)(=O)c2ccc(C(=O)N(C)CC(=O)Nc3ccc(C)cc3)cc2)cc1	u	x	16µM*	u	-11%	x
CCCn1c(CCC(=O)Nc2ccccc2Cc2ccccc2)nc2cc(S(=O)(=O)N3CCOCC3)ccc21	16µM*	-1%	23µM*	-8	12µM*	35%
CCOc1cccc(CN2CCC(Oc3ccc(C(=O)N4CCCC4)cc3)CC2)c1O	u	x	u	-6	x	x
COc1ccc(-n2c(SCC(=O)N3CCC(C)CC3)nc3c([nH]c4ccccc43)c2=O)cc1	-2%	x	2%	x	x	x
N=C(N)SCc1nc2ccccn2c1Br	u	3%	u	-98*	-26%	-5%
CN(CCNC(=O)c1c[nH]c2c1ccc1ccccc12)CCNC(=O)c1c[nH]c2c1ccc1ccccc12	23µM*	x	u	-23	x	x
COc1ccc(N(C)S(=O)(=O)c2cccc(C(=O)NCC3CCCO3)c2)cc1 (stereo not drawn)	u	4%	-29%	-7	u	43%
CCOc1ccc(NC(c2ccccc2)P(=O)(OC)OC)cc1 (stereo not drawn)	u	-18%	-42%	-16	8%	-12%
Cc1c(C(=O)N2CCOCC2)c(S(=O)(=O)Nc2ccc(C(C)C)cc2)c(C)n1C	13µM*	-9%	u	42	3%	-2%

Compound activity: PubChem, National Center for Advancing Translational Sciences (NCATS)
